Out of some 340,000 compounds screened, fewer than 10 were called active. Calls follow the shape of the dose curve; as a rule, active = well fitted inhibition curve with a large enough effect in the main read-out, with a control signal flat (not every such curve was filed as active); inconclusive = small, poorly fitted or top-dose-only effect, or effect the other way, or a change in a side signal; inactive = no such curve, though single readings can be large or run the other way. The list is a sample of the results.

In this assay the target is Tumor susceptibility gene 101 protein (Homo sapiens) (UniProt Q99816). The experiment in a line: qHTS Assay for Iinhibitors of HIV-1 Budding by Blocking the Interaction of PTAP/TSG101. The settings on record: Fluorescence polarization, FITC-PTAP peptide / Tsg101 binding; series mostly up to 115 µM. The source says: NIH Molecular Libraries Probe Production Network [MLPCN] NIH Chemical Genomics Center [NCGC] MLPCN Grant: 1 R03 MH087464-01A1 PI Name: Dr. Eric Freed, NCI NCGC Assay Overview: Stages of the HIV-1 replication cycle, specifically virus assembly and release, provide underexploited targets for the development of novel antiviral inhibitors. The late stages of HIV-1 replication are mediated by the Gag precursor protein, Pr55Gag. Expression of Pr55Gag is both necessary and sufficient for the production of virus-like particles from Gag-expressing cells. The Gag protein hijacks key host proteins involved in endocytic machinery of the host cell to promote endosomal processing and viral budding. The budding process requires a direct interaction between a […] (PTAP) motif in the p6 domain of Gag and the cellular endosomal sorting protein known as Tsg101. In this way, the Gag PTAP motif promotes the host cells to recruit viral particles to the plasma membrane where the new viral particles are released, effectively turning the host cells into viral factories. A fluorescence anisotropy assay has been developed to quantitatively measure the PTAP-Tsg101 interaction which can be used to screen for inhibitors of this interaction.
Tumor susceptibility gene 101 protein (Homo sapiens), sequence (Q99816 whole entry, looked up): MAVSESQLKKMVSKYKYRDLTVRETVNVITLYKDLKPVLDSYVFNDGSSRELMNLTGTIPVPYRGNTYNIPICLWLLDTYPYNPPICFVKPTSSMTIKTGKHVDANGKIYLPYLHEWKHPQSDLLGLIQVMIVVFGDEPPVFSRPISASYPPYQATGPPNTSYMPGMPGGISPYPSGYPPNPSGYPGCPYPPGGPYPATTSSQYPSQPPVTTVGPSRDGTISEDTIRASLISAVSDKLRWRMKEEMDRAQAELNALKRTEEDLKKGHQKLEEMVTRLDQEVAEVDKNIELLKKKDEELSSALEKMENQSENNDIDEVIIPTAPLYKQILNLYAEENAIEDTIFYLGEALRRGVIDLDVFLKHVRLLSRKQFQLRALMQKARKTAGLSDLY
NCGC Assay Protocol Summary: Two uL of the Tsg101 binding domain in buffer (10 mM HEPES pH 7.5; 0.15 M NaCl, 0.01% Tween 20; 3 mM EDTA;0.1 mM TCEP) was dispensed into Greiner black MB 1536-well plates (final concentration 10 uM). Then, 23 nL of compounds or DMSO were delivered to each well using a pin tool. Finally, 2 uL of a FITC-labeled peptide containing the PTAP motif (1) in the same buffer was dispensed (50 nM final concentration) and the binding was allowed to proceed for 20 min. at r.t. Fluorescent polarization was determined using FITC excitation and polarized emission filters on a Perkin Elmer Viewlux. Keywords: Tsg101, PTAP, Gag, HIV, fluorescent polarization, MLSMR, MLPCN, NIH Roadmap, qHTS, NCGC
As for `Cc1nc2ccc(N)nc2nc1C`, the call was inactive. As for `C/C(=N\NC(=O)OC(C)(C)C)c1ccc[nH]1`, the result was inactive. For `O=C(CCN1C(=O)[C@H]2CC=CC[C@H]2C1=O)NCc1nc(-c2ccccc2)no1`, the compound was called inactive. Turning to `CCc1nnc(NC(=O)CSc2nnc(COc3ccc(C#N)cc3)n2-c2ccccc2)s1`, the outcome was inactive. On to `CCN(CCn1cccn1)Cc1cn[nH]c1-c1ccc(OC)cc1F`, for which the outcome was inactive. Regarding `CC1CN(Cc2nc3c(c(=O)n(C)c(=O)n3C)n2Cc2cccc(Cl)c2)CC(C)O1` (stereo not given), the compound was classed as inactive.

For `O=C(c1ccc(C(F)(F)F)cc1)C1CCCN(C(=O)c2csnn2)C1` (stereo not given), the call was inactive. In the case of `CN1CCC(N(C)C(=O)c2ccc(Cl)c(S(=O)(=O)Nc3ccc(Cl)cc3)c2)CC1`, the outcome was inactive. In the case of `O=C(C[C@H]1C/C=C\C[C@@H](NC(=O)OCC2c3ccccc3-c3ccccc32)C(=O)O[C@@H](c2ccccc2)CNC1=O)N[C@H](CO)Cc1ccccc1`, the result was inactive. Under `COc1cc(/C=C/c2ccc(/C=C/c3cc(OC)c(OC)c(OC)c3)cc2)cc(OC)c1OC` stands “inactive”; under `CCOC(=O)c1ccc2[nH]c3c(c2c1)CCCC3NC=O` (stereo not given), “inactive”. For the compound `CCN1CCN(C(=O)Cn2nc(C)n3c(cc4c(OC)cccc43)c2=O)CC1`, the compound was classed as inactive.

For the compound `O=C(NCc1nnc(SCC(=O)N2CCC(Cc3ccccc3)CC2)o1)c1ccco1`, the compound was classed as inactive. As for `CCN(CC)S(=O)(=O)c1ccc2[nH]c(=O)cc(C(=O)N(C)C3CCS(=O)(=O)C3)c2c1` (stereo not given), the result was inactive. In the case of `O=C(C1CCCO1)N(c1ccc(F)cc1)C1C=CS(=O)(=O)C1` (stereo not given), the compound was called inactive.

Turning to `O=C(NCc1ccccc1)c1cccc(NC(=O)C2CCCCC2)c1`, the call was inactive. Take `c1ccc(-c2nccc(-c3ccc(-n4cnc5ccccc54)cc3)n2)nc1`: the result was inactive.

In the case of `CCC(C)Sc1nc(C)nc2c1c(=O)n(C)c(=O)n2C` (stereo not given), the compound was classed as inactive.

On to `CCN(CC)C(=O)CSc1nc2ccccc2n1CC(=O)N1CCN(c2ccccc2OC)CC1`, for which the call was inactive. As for `CCOc1ccccc1NC(=S)C(=C([O-])c1ccc2c(c1)OCCO2)[n+]1ccc(CC)cc1`, the compound was classed as inactive. As to `O=C(CSc1nnc(-c2cccs2)n1Cc1ccco1)c1ccc2c(c1)OCO2`, the compound was classed as inactive. In the case of `COC(=O)c1ccc(NC(=O)CSc2nncc3ccc(OC)c(OC)c23)cc1`, the result was inactive. In the case of `Cc1noc(C)c1C(=O)NCCc1ccc(S(N)(=O)=O)cc1`, the result was inactive. Under `O=C(CN1CCN(c2ccc(O)cc2)CC1)Nc1ccc(-c2ccccc2)cc1` stands “inactive”; under `CCN(C(=O)COC(=O)c1c(C)nn(-c2ccccc2)c1Cl)c1c(N)n(Cc2ccccc2)c(=O)[nH]c1=O`, “inactive”; under `COc1cccc(-c2nn(-c3ccccc3)cc2/C=C(\C#N)C(=O)NCCCn2ccnc2)c1`, “inactive”. In the case of `Nc1c(-c2cccc(Cl)c2)cnn1-c1cccc([N+](=O)[O-])c1`, the compound was called inactive.

As for `COc1ccc(CN2C(=O)CC(Cc3ccc(C)cc3)C2=O)cc1OC` (stereo not given), the compound was classed as inactive. Take `C/C(=N\N=C(N)N)c1ccc(Cl)cc1`: the call was inactive. In the case of `CC(C)Oc1ccc(C2NC(=O)NC2=O)cc1` (stereo not given), the outcome was inactive. Regarding `COC(=O)C1(S(=O)(=O)C2(C(=O)OC)CCCC2)CCCC1`, the compound was classed as inactive. In the case of `C=CCOC(=O)C1=C(C)N=C2SCCC(=O)N2C1/C=C/c1ccccc1OC` (stereo not given) it was “inactive”; in that of `Cc1ccc(N(C(=O)CC2NC(=O)NC2=O)C2(C(=O)NC3CCCC3)CCCCC2)cc1` (stereo not given), “inactive”; in that of `O=S(=O)(NCCS(=O)(=O)N1CCN(c2ccccc2)CC1)c1ccc(F)cc1`, “inactive”.

For the compound `Fc1ccc(-n2c(Cc3ccccc3)nnc2SCc2nc(-c3ccc(Cl)cc3)no2)cc1`, the outcome was inactive. Consider `N/C(=N\OC(=O)CCc1ccccc1)c1ccc(Cl)cc1`, for which the compound was classed as inactive. Under `O=C(CN1CCN(Cc2ccccc2)CC1)NC(c1ccccc1)c1ccccc1` stands “inactive”.

For the compound `O=C(O)c1[nH]c2ccccc2c1C(c1cccc(O)c1)c1c(C(=O)O)[nH]c2ccccc12`, the outcome was inactive. Turning to `COCCCNCC(=O)Nc1sc(C)c(C)c1C(=O)OC`, the outcome was inactive. As to `CCn1c(SCC(=O)NC2=NCCS2)nnc1C(C)NC(=O)c1ccccc1F` (stereo not given), the result was inactive. For `Cc1ncc([N+](=O)[O-])n1CCOC(=O)c1ccc(Br)cc1`, the result was inactive. Turning to `CC(C)(C)C(=O)Nc1cccc(-c2ccc[nH]2)n1`, the result was inactive.

In the case of `O=C(C/C(=N\NC(=O)c1ccccc1Br)C(F)(F)F)c1cccs1`, the compound was called inactive. For the compound `COC(=O)[C@@]12CCCN1[C@H](c1ccc(-c3ccc(F)cc3)c(OC)c1)[C@H]1C(=O)N(C)C(=O)[C@H]12`, the compound was called inactive. In the case of `C=C1c2c(Cl)ccc(O)c2C(O)=C2C(=O)[C@]3(O)C(O)=C(C(N)=O)C(=O)[C@@H](N(C)C)[C@@H]3[C@@H](O)C12` (stereo not given in full), the compound was classed as inactive. Under `Cc1ccc(C)c(OCCC(=O)OCC(=O)NC(=O)NCc2ccccc2)c1` stands “inactive”; under `COc1ccc(NC(=O)CSc2ccc(-c3ccco3)nn2)c(OC)c1`, “inactive”. Turning to `COC(=O)[C@]1(C)CCC[C@@]2(C)C3CC[C@]4(OC(C)=O)C[C@@]3(CCC21)CC4=NO` (stereo not given in full), the compound was classed as inactive.

For the compound `COc1ccc(C(=O)CCc2ccccc2O)c(OC)c1`, the result was inactive. In the case of `Cc1ccc(CNC(=O)CCC(=O)N2CC(C)Sc3ccccc32)cc1` (stereo not given) it was “inactive”. For the compound `Cc1cc(C)cc(NC(=O)N2CCC(NC(=O)c3ccc(F)cc3)CC2)c1`, the compound was called inactive. For `Cc1ccc(CCCOC(=O)C[N+]2(C)CCCCC2)cc1`, the compound was called inactive. In the case of `Cc1noc(C)c1S(=O)(=O)N1CCCC(C(=O)Nc2nccs2)C1` (stereo not given), the compound was called inactive. Under `CCCCNC1(C#N)CCN(Cc2ccccc2)CC1` stands “inactive”; under `O=C(NNC(=S)NCCCN1CCOCC1)c1ccncc1`, “inactive”. For `CCOc1cc(CN2CCCC(CO)(Cc3ccc(F)cc3F)C2)ccc1OC` (stereo not given), the compound was called inactive. Turning to `Cc1ccc2c(C)c(C(=O)N(C)CCC3CCCCO3)oc2c1C` (stereo not given), the outcome was inactive. Consider `CN(C)C(=O)c1ccc2c(c1)C1C3CCC(C3)C1C(c1ccccc1)N2` (stereo not given), for which the compound was called inactive. In the case of `O=C(CCC1CCCC1)N=C1SC2CS(=O)(=O)CC2N1Cc1ccccc1` (stereo not given) it was “inactive”; in that of `Cc1ccc(CN(N=Nc2nonc2N)c2nonc2N)c(C)c1`, “inactive”. For `Cc1ccc(C(=O)O)cc1N1C(=O)CCCC1=O`, the call was inactive.

Take `Cc1ccc(CN2CCN(c3ccccc3Cl)CC2)o1`: the compound was classed as inactive. Take `CCCC(=O)Nc1nnc(CC(=O)OCC)s1`: the outcome was inactive.

For `COc1ccc(CCNCc2c(-c3ccccc3)n(C)c3ccccc23)cc1`, the outcome was inactive. As to `COc1ccc(F)cc1S(=O)(=O)N1CCCCC1`, the result was inactive.

The values above are taken from PubChem BioAssay AID493005 (National Center for Advancing Translational Sciences (NCATS), 2010).
